High-throughput results from PubChem BioAssay.
DT40 TDP1 CPT: growth inhibition of DT40 Tdp1-/-;hTDP1 cells with camptothecin (screen for TDP1 inhibitors). chicken DT40 Tdp1-/-;hTDP1 cells + 20 nM CPT, ATP luminescence, 48 h. Potency, µM (top dose mostly 46.2 µM), for the others: top-dose activity change, negative = growth inhibition, actives largely listed as inhibitors. 420,000 compounds, 12% hits; note: potency is the fitted concentration of half-maximal effect; nearly all actives have a fitted effect of over 55% in size
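Cell growth measured by CellTiter-Glo luminescence after a minimum 48 h, 37 C compound exposure with 20 nM CPT in Tdp1-knockout DT40 cells stably expressing hTDP1, seeded 400/well; qHTS titration format.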
RORg inh: inhibitors of mouse ROR gamma transcriptional activity; Drosophila S2 Gal4-RORgamma UAS-luciferase reporter, 20 h; Potency, µM (top dose mostly 53.6 µM), inactives show top-dose activity change, negative = inhibition, actives largely listed as inhibitors; 310,000 compounds, 5.4% hits; AID 2551; note: potency is the fitted concentration of half-maximal effect; nearly all actives have a fitted effect of over 60% in size
Target sequence (P51450 whole entry, looked up, the tested form may be a part): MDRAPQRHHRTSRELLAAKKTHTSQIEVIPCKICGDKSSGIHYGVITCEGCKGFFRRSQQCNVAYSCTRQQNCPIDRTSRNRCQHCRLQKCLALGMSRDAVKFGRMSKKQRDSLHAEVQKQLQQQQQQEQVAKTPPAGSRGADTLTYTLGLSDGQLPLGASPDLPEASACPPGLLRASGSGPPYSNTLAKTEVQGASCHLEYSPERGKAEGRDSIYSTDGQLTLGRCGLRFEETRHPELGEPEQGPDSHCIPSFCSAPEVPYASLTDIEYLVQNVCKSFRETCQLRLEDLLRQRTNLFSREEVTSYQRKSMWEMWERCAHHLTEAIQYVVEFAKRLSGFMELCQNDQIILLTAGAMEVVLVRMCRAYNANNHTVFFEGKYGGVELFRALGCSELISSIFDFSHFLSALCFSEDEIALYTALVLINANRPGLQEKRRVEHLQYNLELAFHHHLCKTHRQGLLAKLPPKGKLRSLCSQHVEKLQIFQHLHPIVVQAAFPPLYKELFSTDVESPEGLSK
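Stably transfected Drosophila Schneider cells are the test system, with ROR gamma fused to Gal4 and luciferase under UAS control; luminescence is read after 20 hr of 700 uM copper sulfate induction at ambient temperature.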
DT40 TDP1 no CPT: qHTS for Inhibitors of human tyrosyl-DNA phosphodiesterase 1 (TDP1): qHTS in cells in absence of CPT. DT40 Tdp1-/- hTDP1 cells, no CPT, ATP luminescence, 48 h. Potency, µM (titrated, usually from 46.2 µM), without a hit: at the highest dose activity change, negative = growth inhibition, actives largely listed as inhibitors. 420,000 compounds, 15% hits. AID 686978, 2013; note: potency is the fitted concentration of half-maximal effect; nearly all actives have a fitted effect of over 55% in size
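Seeded 400 DT40-hTDP1 cells/well (vehicle DMSO, no 20 nM CPT); pinned compounds; ≥48 hr at 37 °C; CellTiter-Glo luminescence as viability measure.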
ELG1 repair inh: ELG1-dependent DNA repair inhibition | Potency, µM (series often up to 46.1 µM), inactives show at the highest dose activity change, negative = inhibition, usual class: inhibitors | HEK293T ELG1-luciferase reporter, luminescence, 16 h; DNA damage induced by 5-fluorouridine | 330,000 compounds, 2.3% hits | AID 504467; note: potency is the fitted concentration of half-maximal effect; nearly all actives have a fitted effect of over 55% in size
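DMSO vehicle served as the neutral condition. Each well held 2,000 cells given 5-fluorouridine plus compound; after 16 hr at 37 °C/5% CO2, ONE-Glo was added and luciferase measured 30 min later.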
Gal4-VP16 FLuc: Gal4-VP16 reporter inhibition counter-screen. Drosophila S2 Gal4-VP16 UAS-luciferase, luminescence, 20 h. Potency, µM (highest dose often 53.6 µM), without a hit: at the top dose activity, negative = inhibition, actives largely listed as inhibitors. 310,000 compounds, 3.5% hits;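 note: Gal4-VP16 expression switched on by copper sulfate through the metallothionein promoter; potency is the fitted concentration of half-maximal effect; nearly all actives have a fitted effect of over 50% in size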
IL1B secr inh: inhibitors of inflammasome signaling (IL-1 beta secretion); THP-1 LPS/ATP IL-1B secretion, AlphaLISA, 16 h; active compounds read low; activity change, % at 57.5 µM; 360,000 compounds, 4.7% hits; AID 743279; in the data active = activity change below about -50%; inconclusive = mostly about -30% to -49%
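Secreted IL-1B measured by AlphaLISA bead assay after 16 h compound exposure of THP-1 cells; compounds (final up to 57.5 uM) added 1 h before LPS (250 ng/mL) and ATP (1.25 mM) stimulation; lower signal means less secretion.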
* marks the source's active call; other numbers are inactive results; i = inactive; ? = inconclusive; nt = not tested or not shown; [ ] = remark or other dose. Only some compounds are listed: those with a hit (about 21% of all), similar ones and a draw of the others. Unless noted, calls come from the whole dose curve; as a rule, active = well fitted curve in the direction sought with a large enough effect; inconclusive = small, poorly fitted or top-dose-only effect, or another doubt; inactive = no such curve, though single readings can be large; an effect the other way counts as inactive or inconclusive. % is set by controls: 0 for no effect and ±100 for the full control effect.

SMILES | DT40 TDP1 CPT | RORg inh | DT40 TDP1 no CPT | ELG1 repair inh | Gal4-VP16 FLuc | IL1B secr inh
OC(C[n+]1ccccc1)c1ccccc1 (stereo not drawn) | -13% | 0% | 14% | 5% | 0% | 20
Cc1ccc(-c2csc(Cc3nc(-c4ccc5c(c4)CCC(=O)N5)cs3)n2)cc1 | ? | 13% | ? | -21% | -6% | 35
Cc1ccsc1C1Nc2ccccc2C(=O)N1O (stereo not drawn) | ? | 16µM* | ? | 9% | ? | 8
Cc1cc(C)c(C(=O)/C=C/c2ccco2)c(=O)[nH]1 | 3% | -1% | -6% | 0% | 5% | ?
Cc1nc(-c2ccc(NC(=O)C3CC3)cc2)cs1 | 23µM* | 0% | 18µM* | ? | ? | 5
CN(C)c1ccc(NC(=O)C(=O)C2C(=O)Nc3ccccc32)cc1 (stereo not drawn) | -21% | 4% | -22% | ? | -2% | -4
CC(C)Nc1cccnc1N1CCN(C(=O)c2cc3cc(NS(C)(=O)=O)ccc3[nH]2)CC1 | ? | ? | ? | nt | 7% | nt
O=C(NCc1ccccc1)C(C1CC1)n1c(=O)c(-c2ccco2)nc2ccccc21 (stereo not drawn) | 13µM* | nt | 16µM* | nt | nt | 23
CC(C)c1ccc(NS(=O)(=O)c2ccc3[nH]cc(C(=O)NCC4CCCO4)c(=O)c3c2)cc1 (stereo not drawn) | -1% | nt | -16% | nt | nt | nt
COc1cc(C2CC(c3cccs3)=NN2C(=O)CCl)ccc1OC(F)F (stereo not drawn) | 4.6µM* | ? | 4.1µM* | 0% | 16µM* | -103*
Cc1ccc(NS(=O)(=O)c2ccc3[nH]c4c(c3c2)CCCCCC4)cc1C | ? | nt | 16µM* | nt | nt | nt
O=C(/C=C/NCc1cccnc1)c1ccc(Br)cc1 | 2% | nt | 10% | nt | nt | -19
CCC(=O)Nc1ccc(N2CCOCC2)c(S(=O)(=O)Nc2ccc(Cl)cc2)c1 | ? | nt | -24% | 7% | nt | 1
Cc1cc(=O)n2nc(N3CCCC3C(=O)Nc3cccc(Cl)c3C)sc2n1 (stereo not drawn) | -7% | 16µM* | -22% | 3% | 3% | 14
COc1ccc(-c2cn3nc(N4CCC(C(=O)Nc5ccc(C)cc5)CC4)sc3n2)cc1 | ? | nt | 21µM* | nt | nt | nt
COc1ccc2nc3sc(C(=O)NCCCN4CCc5ccccc5C4)cc3cc2c1 | ? | 11%[10 µM] | 16µM* | 3% | -3% | -27
CC(C)(C)c1cc(C(=O)/C=C/c2ccc(C(=O)O)cc2)cc(C(C)(C)C)c1 | nt | 7.1µM* | nt | nt | ? | nt
O=C(OCC(=O)N1CCCc2ccccc21)c1cccc(S(=O)(=O)N2CCOCC2)c1 | -1% | nt | -3% | -5% | nt | -5
Cc1ccccc1NC(=S)N1CCN(Cc2ccc3c(c2)OCO3)CC1 | 2% | ? | ? | -10% | ? | -2
NC(=O)c1ccsc1NC(=O)COC(=O)Cc1ccccc1[N+](=O)[O-] | 23µM* | nt | 21µM* | nt | nt | 39
Cn1c(SCC(=O)NC2CC2)nnc1-c1ccc(Cl)cc1 | 1% | nt | -4% | 3% | nt | -3
Cc1ccc(-c2noc(-c3nnn(CC(=O)Nc4cc(C)cc(C)c4)c3N)n2)cc1 | 1.3µM* | nt | 1.5µM* | nt | nt | nt
COc1ccc(-c2c3c(=O)n(C)c(=O)n(C)c3cn2-c2ccccc2)cc1 | 26µM* | ? | 13µM* | 0% | -2% | 14
COc1cc(NC(=S)NCc2ccco2)cc(OC)c1OC | -3% | 11µM* | 9% | -5% | 20µM* | 27
COc1cccc(/C=C/C(=O)N2CCN(c3ccccn3)CC2)c1 | -1% | -13% | -8% | ? | 3% | 56
SMILES | DT40 TDP1 CPT | RORg inh | DT40 TDP1 no CPT | ELG1 repair inh | Gal4-VP16 FLuc | IL1B secr inh
O=S(=O)(c1ccccc1)N1CCC2(CC1)CN(c1ncccn1)C2 | -2% | -17% | -11% | nt | 9% | nt
CCOc1ccccc1O[C@H](c1ccccc1)[C@H]1CNCCO1 | 30µM* | nt | 19µM* | 19% | nt | -19
COc1ccc(NC(=O)CCc2c(C)nc3cc(-c4cccc(F)c4)nn3c2C)cc1Cl | 16µM* | nt | 13µM* | nt | nt | nt
CC(C)Oc1ccc(C2NC(=O)c3ccccc3O2)cc1 (stereo not drawn) | 4% | 4% | -3% | 1% | -3% | -4
COc1ccccc1N1CCN(C(=O)c2c(C)cc(=O)oc2C)CC1 | 2% | -9% | 4% | 13% | 5% | 0
COc1ccc(C(=O)Nc2cccc(C(=O)Nc3cc(C)ccn3)c2)cc1 | ? | nt | 21µM* | nt | nt | -2
COc1ccccc1C(=O)NCC(=O)N/N=C/c1cccc(Cl)c1 | -23% | 3% | -14% | -3% | -3% | -29
CCC(C(=O)N1CCN(Cc2ccc3c(c2)OCO3)CC1)n1nnc2ccccc2c1=O (stereo not drawn) | ? | nt | ? | nt | nt | -5
O=C(c1c[nH]c2ccccc12)C(Cl)c1ccccc1 (stereo not drawn) | 23µM* | -22% | 21µM* | ? | 2% | -73*
CCn1c2ccccc2c2cc(Nc3cc(C)nc4ncnn34)ccc21 | 0.92µM* | 20µM* | 0.58µM* | ? | ? | 115
O=C(/C=C/c1ccc(Cl)cc1Cl)n1cccn1 | ? | 21% | ? | 11% | 1% | -61*
CS(=O)(=O)c1ncc(N(Cc2ccco2)Cc2cccs2)c(C(=O)Nc2ccccc2F)n1 | ? | nt | 21µM* | nt | nt | nt
Cc1cc(Br)ccc1NC(=O)CN1C(=O)C2C3CC(c4ccccc4)C(C3)C2C1=O (stereo not drawn) | ? | ? | 16µM* | ? | 3% | ?
Cc1cc(C(=O)COC(=O)C2=NNC(=O)CC2)c(C)n1-c1ccc(OC(F)F)cc1 | ? | -15% | ? | 6% | 11% | -3
CCc1nc2c(OCCC3CCCCC3)cccn2c1N(C)C(=O)c1cccs1 | 29µM* | nt | 21µM* | nt | nt | -54*
CC(=O)Nc1cc(-c2cccnc2)cn2c(-c3cccc(C(F)(F)F)c3)cnc12 | 18µM* | nt | ? | nt | nt | -12
O=C(c1c(O)c2ccc(Cl)cc2[nH]c1=O)C1CC1 | 9% | 7% | 2% | nt | -1% | nt
